# Reference: paper PMC4336329 (PLoS ONE, 2015)
# In all, about 310,000 compounds went through this assay and about 14,000 (4.5%) showed an effect of 50% or more. The effect is printed as a negative number. The entries come from a sample that favours strong results as a whole.
# Target: human ether-à-go-go-related gene (hERG) potassium channel (human, UniProt Q12809)
# Test: primary screen, population patch clamp on CHO cells stably expressing hERG; higher = less effect of the substance
# 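Further: peak tail current of the secondary pulse compared with the same well before compound.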
# Sequence of human ether-à-go-go-related gene (hERG) potassium channel (Q12809 whole entry, looked up): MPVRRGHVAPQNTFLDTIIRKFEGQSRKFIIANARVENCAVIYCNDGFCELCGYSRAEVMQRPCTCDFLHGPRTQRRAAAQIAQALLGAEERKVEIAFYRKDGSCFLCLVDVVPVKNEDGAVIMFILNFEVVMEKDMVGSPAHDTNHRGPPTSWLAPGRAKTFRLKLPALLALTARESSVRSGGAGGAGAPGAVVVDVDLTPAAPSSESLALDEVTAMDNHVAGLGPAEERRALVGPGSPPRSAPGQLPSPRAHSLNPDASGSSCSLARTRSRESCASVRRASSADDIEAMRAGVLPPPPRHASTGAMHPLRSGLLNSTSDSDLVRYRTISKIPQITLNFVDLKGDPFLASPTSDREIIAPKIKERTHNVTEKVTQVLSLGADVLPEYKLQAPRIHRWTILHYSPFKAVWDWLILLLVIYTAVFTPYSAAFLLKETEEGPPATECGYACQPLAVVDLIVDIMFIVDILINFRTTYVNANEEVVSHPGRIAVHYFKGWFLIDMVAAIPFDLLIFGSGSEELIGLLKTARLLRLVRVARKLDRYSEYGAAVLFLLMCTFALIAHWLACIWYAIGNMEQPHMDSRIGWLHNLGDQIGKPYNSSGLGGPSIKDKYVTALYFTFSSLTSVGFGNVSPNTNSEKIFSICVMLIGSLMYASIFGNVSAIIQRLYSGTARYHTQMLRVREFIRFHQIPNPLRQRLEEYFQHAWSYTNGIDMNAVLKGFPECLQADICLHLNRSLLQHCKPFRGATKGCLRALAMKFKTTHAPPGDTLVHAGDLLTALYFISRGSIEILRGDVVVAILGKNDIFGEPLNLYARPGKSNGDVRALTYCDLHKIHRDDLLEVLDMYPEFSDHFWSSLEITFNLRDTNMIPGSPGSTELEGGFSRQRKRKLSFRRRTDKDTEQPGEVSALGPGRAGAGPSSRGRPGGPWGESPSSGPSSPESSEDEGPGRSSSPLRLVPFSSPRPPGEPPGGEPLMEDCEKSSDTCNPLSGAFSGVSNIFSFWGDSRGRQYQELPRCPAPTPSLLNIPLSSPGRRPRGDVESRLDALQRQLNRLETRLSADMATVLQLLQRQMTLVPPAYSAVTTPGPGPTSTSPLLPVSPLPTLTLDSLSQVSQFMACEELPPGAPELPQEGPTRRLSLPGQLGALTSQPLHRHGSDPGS
row,Compound,"hERG current change (%, negative = inhibition) at 10uM"
1,COc1cc(NC(=O)Nc2ccccc2OC)c(OC)cc1NC(=O)CN1CCCCC1,1.04%
2,CC[n+]1c(/C=C2/C=C(C)CC(C)(C)C2)sc2ccc(OC)cc21.Cc1ccc(S(=O)(=O)[O-])cc1,-68.7%
3,COc1ccc(-n2cc(CNCCc3nc(C)cc(C)n3)c(-c3ccccc3Cl)n2)cc1,-62.6%
4,COc1ccc(C2=Nn3c(nnc3-c3ccco3)SC2)cc1,-63.6%
5,O=C(c1ccco1)N1CCN(C(=O)c2cc3sccc3n2Cc2ccccc2)CC1,-55.6%
6,CC(=O)Nc1ccc(Nc2ncnc3ccccc23)cc1,10.9%
7,COc1ccc(C(CNC(=O)c2cccc(NC(=O)c3cccs3)c2)N2CCCC2)cc1 (stereo not shown),-58.8%
8,O=C(Nc1ccccc1C(F)(F)F)N1CCN(c2ccc3nncn3n2)CC1,-1.32%
9,CCOC(=O)C1=C(COc2ccccc2)NC(=O)NC1c1ccc2ccccc2c1 (stereo not shown),-12.3%
10,COc1ccc(C2=NS(=O)(=O)N(C)C(C(=O)N(C)Cc3ccccc3)=C2)cc1OC,-6.75%
11,CCNC(=O)C(=O)N1CCC2(CC1)OCCN2S(=O)(=O)c1ccc(C)cc1,2.81%
12,N#Cc1cn(-c2ccccc2)nc1-c1ccc2c(c1)OCCO2,11.8%
13,O=C(c1ccc(Br)o1)N1CCN(CCc2ccncc2)CC1,-69.8%
14,COc1ccc(NC(=O)C2CCCN(S(=O)(=O)c3ccc4c(c3)CCCN4C(C)=O)C2)cc1 (stereo not shown),9.31%
15,Cc1c(NN=C(C#N)C#N)c(=O)n(-c2ccccc2)n1C,13.5%
16,COc1cc(C)c(CN2CCC(n3nccc3NC(=O)C3CCOC3)CC2)cc1C (stereo not shown),-18.2%
17,CC(=O)Oc1ccc(NC(=O)Cc2ccccc2)cc1,24.9%
18,CC(C)N(C(=O)c1sc2cc([N+](=O)[O-])ccc2c1Cl)C(C)C,-13.4%
19,Cc1c(NC(=O)COC(=O)c2cc3c4ccccc4n(C)c3s2)c(=O)n(-c2ccccc2)n1C,-11.8%
20,COc1ccc(NC(=O)CSc2nc3ccccc3c(=O)n2CCCN2CCCCC2)c(OC)c1,-65.7%
21,O=C(Nc1ccc(O)c(C(=O)O)c1)c1ccc2c(c1)C(=O)N(CC1CCCO1)C2=O (stereo not shown),6.21%
22,CCOC(=O)CSc1n[nH]c(NS(=O)(=O)c2ccccc2C(F)(F)F)n1,-1.78%

row,Compound,"hERG current change (%, negative = inhibition) at 10uM"
1,CCn1cc(C(=O)NCc2ccco2)c(=O)c2cc(S(=O)(=O)N3CC(C)CC(C)C3)ccc21 (stereo not shown),-7.3%
2,CNC(=S)N1CCN(c2ccc([N+](=O)[O-])cc2)CC1,-65.1%
3,Cc1cccc(NC(=O)c2cc(-c3ccc(C)s3)nc3ccccc23)n1,5.03%
4,CCOC(=O)C1CCCN(C(=O)CSc2nccn2C)C1 (stereo not shown),-0.344%
5,COc1ccc(CC(=O)Nc2cccc(-c3ccc4nnc(C)n4n3)c2)cc1,-54.1%
6,O=C(CF)NC(Nc1cccc2cccnc12)C(Cl)(Cl)Cl (stereo not shown),-5.95%
7,CCOC(=O)NC(C(Cl)(Cl)Cl)S(=O)(=O)c1ccccc1 (stereo not shown),-6.98%
8,O=C(c1ccc2ccccc2c1)N1CCN(S(=O)(=O)/C=C/c2ccccc2)CC1,-31.9%
9,CCn1c(C)nnc1SCC(=O)Nc1ccc(C(C)=O)cc1,11.5%
10,CCC(c1nnnn1Cc1ccc(OC)cc1)N1CCN(C(=O)c2ccco2)CC1.Cl (stereo not shown),-55.5%
11,CC1CCN(CCOc2ccc(OCc3ccccc3)cc2)CC1.O=C(O)C(=O)O,-70.9%
12,Cl.O=C(O)c1cc(S(=O)(=O)N2CCN(C(c3ccccc3)c3ccccc3)CC2)ccc1Cl,14.7%
13,COc1ccc2c(c1)Sc1ccccc1N2CCN(C)C.O=C(O)C(=O)O,-21.3%
14,Cc1ccc2nc(CSc3nnc(-c4ccco4)o3)cc(=O)n2c1,-64.9%
15,COc1cc(NS(=O)(=O)c2ccc(NC(=S)NC(=O)c3ccco3)cc2)ncn1,20.4%
16,CCN1C(=O)/C(=C2/Sc3ccc(OC)cc3N2C)SC1=Nc1cccc(O)c1,15.6%
17,CN(c1ccccc1)S(=O)(=O)c1cccc(NC(=O)Cc2ccc(Cl)cc2)c1,9.43%
18,COc1cccc(Cn2nc(C(=O)O)c3ccccc3c2=O)c1,9.63%
19,CCOC(=O)C(CCCCOc1ccc([N+](=O)[O-])cc1)C(=O)OCC,-54.8%
20,O=C(N/N=C/c1cccnc1)c1ccccc1,17.3%
21,CCOc1ccc(/C=N/NC(=O)c2ccccc2C)cc1CN1CC2CC(C1)c1cccc(=O)n1C2 (stereo not shown),-26.8%
22,Clc1cccc(N2CCN(Cc3nc(-c4ccccc4)no3)CC2)c1,-12%

row,Compound,"hERG current change (%, negative = inhibition) at 10uM"
1,CCOC(=O)c1sc(NC(=O)c2sc(C)nc2C)nc1C,-4.49%
2,CCCCOc1ccccc1P(=O)(O)CP(=O)(c1ccccc1)c1ccccc1,-3.64%
3,O=c1[nH]nc(Cc2ccc(Cl)cc2)c2ccccc12,8.04%
4,Cc1cc(C)c(-n2c(C)cc(/C=C3/NC(=O)NC3=O)c2C)c(C)c1,-9.75%
5,O=C(O)c1cc([N+](=O)[O-])ccc1N1CCCCC1,-1.28%
6,N#Cc1c(N)n(-c2cccc(C(=O)O)c2)c2nc3ccccc3nc12,14.6%
7,CC(C)CCC(CCNCc1ccccn1)c1ccc(Cl)cc1 (stereo not shown),-80.4%
8,CC(=O)c1cccc(NCC(=O)Nc2cccc(S(=O)(=O)N3CCCCC3)c2)c1,-31.6%
9,COc1ccccc1C(CNC(=O)c1ccc(NS(=O)(=O)c2ccc(F)c(C)c2)cc1)N1CCCC1 (stereo not shown),-58.1%
10,CSc1cccc(NC(=S)N2CCC(c3ccccc3)C2)c1 (stereo not shown),7.54%
11,CCOC(=O)C1CCN(C(=O)Cn2cnc3sc(C)c(S(=O)(=O)N4CCOCC4)c3c2=O)CC1,-14%
12,O=C(O)CC1S/C(=N\N=C/c2ccccc2O)N(c2ccc(O)cc2)C1=O (stereo not shown),9.18%
13,COc1ccc(OC)c(C2/C(=C(/O)c3ccc(C)cc3)C(=O)C(=O)N2Cc2ccco2)c1 (stereo not shown),-7.22%
14,O=C(NCC1CCN(S(=O)(=O)c2ccccc2)CC1)Nc1ccc(F)cc1F,-4.47%
15,Cc1cccc(OCC(O)CN2CCOCC2)c1.Cl (stereo not shown),10.9%
16,CCCc1ccc(S(=O)(=O)N/N=C\c2ccc3c(c2)OCO3)cc1,-0.771%
17,CCCC(=O)C1C(=O)CC(C)(C)C(c2cc(C)no2)C1=O (stereo not shown),-6.76%
18,FC(F)Oc1ccc(NC(=S)NCc2ccccc2)cc1,-36.9%
19,Cc1ccc(CN2CCN(/N=C/c3cccs3)CC2)cc1,-38%
20,O=C(c1cccc(C(F)(F)F)c1)C1CCCN(Cc2cccc(OCCO)c2)C1 (stereo not shown),-47.4%
21,COc1ccc(NC(=O)c2cc(S(=O)(=O)NCC3COc4ccccc4O3)ccc2F)cc1 (stereo not shown),-19.1%
22,Cc1ccc(OCC(O)CN2CCN(CC(O)COc3ccc(C)cc3)CC2)cc1 (stereo not shown),-63.9%

row,Compound,"hERG current change (%, negative = inhibition) at 10uM"
1,Cc1cc(C)cc(NC(=S)N2CCN(S(C)(=O)=O)CC2)c1,4.55%
2,Cn1c(=O)cc(N2CCCCC2)[nH]c1=O,9.92%
3,Cc1ccnc(NS(=O)(=O)c2ccc(NC(=O)Cc3ccccc3)cc2)n1,5.26%
4,CCOc1ccccc1NC(=O)CN1C(=O)C(=O)N(Cc2ccco2)C1=O,8.17%
5,Cc1ccc(N(CC(O)CN2CCOCC2)S(=O)(=O)c2ccc3ccccc3c2)cc1 (stereo not shown),-67.4%
6,C=CCn1c(SCC(=O)Nc2ccccc2F)nc2ccccc2c1=O,5.56%
7,CCOC(=O)CSc1cc(C(F)(F)F)nc(-c2ccccn2)n1,-31.5%
8,Cn1cc(CN2CCN(Cc3ccccc3)C(CCO)C2)c(-c2ccccc2)n1 (stereo not shown),-37.9%
9,Cc1cc(Cl)c(S(=O)(=O)NCc2cccnc2)cc1OCC(N)=O,10.1%
10,CC(=O)Oc1ccc2c(=O)c(-c3ccccc3)c(C)oc2c1,16.2%
11,O=C(C[n+]1ccc(C(=O)N/N=C/c2ccc(Cl)cc2Cl)cc1)c1ccccc1.[Br-],-74.8%
12,CC(C)=CCCC(C)CN1CCC(n2nccc2NC(=O)c2cccnc2)CC1 (stereo not shown),-52.1%
13,COc1ccc(N2C(=O)C3CCCN3C2c2cccc(C)c2)cc1Cl (stereo not shown),-31.3%
14,CCOC(=O)CC(=O)CSc1nc2sc(C)cc2c(=O)n1Cc1ccco1,-51.5%
15,Oc1c(CN2CCOCC2)cc(-c2ccccc2)cc1CN1CCOCC1,-12.7%
16,O=C1CCN(Cc2ccccc2)CCN1CCOc1ccccc1,-10.4%
17,COC(=O)[C@H](CC(C)C)NC(=O)NCCCc1ccccc1,1.82%
18,Cc1cc(C)c(S(=O)(=O)Nc2cccc3nsnc23)c(C)c1,-3.18%
19,COc1ccc(CCNC(=O)C2CCN(C(=O)c3ccccc3)CC2)cc1,2.13%
20,O=C(Nc1ccc(/C=C/c2nc3ccccc3o2)cc1)c1cccc(C(F)(F)F)c1,0.151%
21,CC1(C)SC(=S)N(/N=C/c2cccnc2)C1N(O)C(=O)Nc1ccccc1 (stereo not shown),-5.91%
22,CCOCCCNC(=O)c1cc(-c2cccnc2)nc2ccc(S(=O)(=O)N3CCC(C)CC3)cc12,12.9%
